aSyn rescue – alpha-synuclein toxicity inhibition in yeast | Yeast expressing alpha-synuclein, growth rescue, BacTiter-Glo, 24 h | Potency, µM (highest dose often 46.1 µM), without a hit: top-dose growth rescue (activation), usual class: activators | 370,000 compounds, 0.14% hits; note: % of control where 0% means no effect; nearly all actives have a fitted effect of over 65% in size
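Screening used galactose-induced yeast with toxic alpha-synuclein levels, exposed to compound for 24 hr at 30 deg C. Cell growth, read with BacTiter-Glo luminescence, gave the measured signal.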
TDP43 rescue – inhibitors of TDP-43 toxicity in yeast. TDP-43 expressing yeast growth rescue, BacTiter-Glo, 24 h. Potency, µM (titrated, usually from 46.1 µM), for inactives: at the highest dose growth rescue (activation), hits mostly activators. 410,000 compounds, 1.8% hits. AID 652104; note: % of control where 0% means no effect; nearly all actives have a fitted effect of over 50% in size
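Luminescence from BacTiter-Glo reports growth of TDP-43-expressing yeast after 24 hr at 30 deg C with compound. Cells were raffinose-pregrown to mid-log, then seeded in galactose medium at OD600=0.02.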
FUS suppressor – FUS proteinopathy suppression in yeast; S. cerevisiae FUS-expressing, growth rescue, OD600, 24 h; Potency, µM (series often up to 76.6 µM), most hits filed as activators; 390,000 compounds, 0.24% hits; AID 1347120;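 note: plate controls were DMSO vehicle for no effect and reference control for full effect; nearly all actives have a fitted effect of over 55% in size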
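Quantitative HTS measuring growth restoration of FUS-toxic yeast. Galactose-induced cells (OD 0.005) were exposed 24hr at 30C to compounds at several concentrations, then absorbance at 600 nm was recorded.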
Abeta rescue – restores growth of yeast expressing A-beta42 peptide | yeast expressing A-beta42, growth rescue, OD600, 48 h; response scale: 0% DMSO, 100% iron-clioquinol control | Potency, µM (top dose mostly 46.1 µM), most hits filed as activators | 410,000 compounds, 0.063% hits | AID 1347071; note: nearly all actives have a fitted effect of over 55% in size
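Yeast A-beta toxicity model in growth medium with pinned compounds, 48 h at 30 C; growth read as absorbance at 600 nm. Normalized to FeCl3/clioquinol equimolar mix (positive) and DMSO (negative).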
Numbers without * were called inactive; i = inactive; ? = inconclusive; . = no result shown; [ ] = dose if it differs, or a comment. Rows were chosen to be rich in hits. Some 2.1% of all compounds tested hit in one or more screens of this group. Calls come from the whole dose curve; as a rule, active = well fitted curve in the direction sought with a large enough effect; inconclusive = small, poorly fitted or top-dose-only effect, or another doubt; inactive = no such curve, though single readings can be large; an effect the other way counts as inactive or inconclusive. Potency is the fitted concentration of half-maximal effect.

SMILES | aSyn rescue | TDP43 rescue | FUS suppressor | Abeta rescue
C=CCN1C(=O)[C@H](CC(=O)NCC23CC4CC(CC(C4)C2)C3)[C@@]2(C(=O)OC)CCCCC=C12 | . | . | i | .
Cc1cccc(NC(=S)NC(=O)Cc2ccccc2)c1C | 14.7% | ? | i | 7.94µM*
COc1ccc(-c2ccnc3nc(N4CCN(c5ccccc5)CC4)nn23)cc1 | 1.5% | 14.1µM* | i | i
Cc1c(C(=O)NCCO)sc2nc3n(c(=O)c12)CCC3 | -6.0% | -21.9% | i | i
COC(=O)C[C@H]1CC[C@H]2[C@H](COc3ccc(NS(=O)(=O)c4cccc(F)c4)cc3C(=O)N2C)O1 | . | . | i | .
O=C(O)c1ccc(SCc2ccccc2)nc1 | 7.1% | 12.6µM* | i | i
CSc1ncc(C(=O)Nc2cc(Cl)ccc2C)c(-c2ccccc2)n1 | . | 3.2% | i | i
COC(=O)[C@]12C[C@H](CC(=O)N3CCN(C(=O)C4CC4)CC3)C(=O)N(Cc3ccco3)C1=C[C@H](C(C)C)O[C@@H]2C1CC1 | . | . | i | .
COc1cc(/C=C/C(=O)c2ccc(F)cc2)cc(OC)c1OC | 7.2% | 14.1µM* | i | i
Cc1ccc2c(C(=O)CNc3nccs3)c[nH]c2c1 | -3.3% | . | . | .
COc1cccc(N2CCN(C(=O)c3cc(-c4ccc(F)cc4)[nH]c3C)CC2)c1 | ? | 0.0% | ? | i
O=C(CN1CCN(c2nc(-c3ccccc3)cs2)CC1)Nc1ccc2c(c1)OCO2 | 6.8% | -5.7% | i | i
O=C(NC1CCCCN(Cc2cccc(C(F)(F)F)c2)C1=O)c1ccc(Cl)c(Cl)c1 (stereo unspecified) | . | . | i | .
O=C(Nc1ccc(Cl)c(C(F)(F)F)c1)c1ccncc1 | -1.4% | 10µM* | i | i
O=C(C[n+]1cccc(Br)c1)c1ccc(-c2ccccc2)cc1 | -5.0% | 1.58µM* | i | i
COc1cc(/C=C(/C#N)C(=O)NCc2ccccc2)cc(OC)c1OC | ? | 20µM* | i | i
CCCCOc1c(Cl)cc(C(=O)N(Cc2ccc(C)o2)C2CCS(=O)(=O)C2)cc1Cl (stereo unspecified) | . | ? | ? | i
Cc1c(C(=O)Nc2ccccc2)cnn1-c1ccccc1 | 0.0% | 0.0% | i | i
CCC(=O)NC(=S)Nc1cccc(NC(=O)c2ccccc2C)c1 | 10.5% | 3.0% | i | i
CSc1nc(C)cc(C)c1S(=O)(=O)c1ccccc1C | -0.1% | 11.2µM* | i | ?
COC(=O)c1ccc(OCC2c3cc(OC)c(OC)cc3CCN2C(C)=O)cc1 (stereo unspecified) | 6.0% | 5.1% | i | i
Oc1ccccc1-c1nc(/C=C/c2ccccc2Cl)nn1-c1ccccc1 | -6.1% | 24.6% | i | i
COC(=O)c1ccc(NC(=S)NCCc2cccc(C)c2)cc1 | -6.6% | 8.91µM* | i | i
COc1ccc(CN(CCN2CCOCC2)C(=O)c2ccc(F)cc2F)cc1OC | . | . | i | .
CCc1sc(C(=O)Nc2nc(-c3ccccn3)cs2)cc1C | 4.47µM* | ? | ? | i
SMILES | aSyn rescue | TDP43 rescue | FUS suppressor | Abeta rescue
Nc1ncnc2c1nc(Sc1ccc(Cl)cc1)n2[C@H]1OC2COP(=O)(O)O[C@@H]2C1O (stereo partly specified) | 0.7% | . | . | .
COc1ccc(C2=Nc3ccccc3N(C(=O)c3ccc(C(F)(F)F)cc3)C2C(=O)NCc2ccccc2)cc1 (stereo unspecified) | 8.6% | -1.6% | 22.4µM* | i
CCn1nc(C)c2c(-c3ccccc3)cc(=O)n(C(C)C(=O)NCCc3ccc(Cl)cc3)c21 (stereo unspecified) | . | 22.4µM* | ? | i
O=c1oc2ccccc2cc1-c1csc(NN=C2CCCCC2)n1 | 2.7% | -10.1% | 12.6µM* | i
Cc1nc(N2CCC(C)CC2)c2c(C)c(C(=O)Nc3ccc(C(F)(F)F)cc3)sc2n1 | 12.8% | ? | i | i
O=C(Cc1ccc(F)cc1)NCCc1csc(-c2cccc(F)c2)n1 | . | 11.2µM* | i | i
CCCCN(C)C(=O)c1oc(=O)c2ccccc2c1-c1ccc(C)cc1 | . | . | i | .
COc1ccc(CN2CN3CCc4ccccc4C3CS2(=O)=O)cc1 (stereo unspecified) | . | . | i | .
COc1ccc(-n2c(SCC(=O)N3CCCCC3)nc(O)cc2=O)cc1 | 2.8% | -3.1% | 31.6µM* | i
C[C@H]1C(c2ccc(F)cc2)=NN(c2ccccc2)[C@@H]1CO | 18.2% | 17.8µM* | i | ?
CN(CC(=O)Nc1ccc(Cl)cc1)C(=O)c1sccc1-c1ccccc1 | 3.7% | 22.4µM* | i | ?
CN(C(=O)CCc1nc(-c2ccccc2F)no1)c1ccc(Cl)cc1 | . | 22.4µM* | i | i
CS(=O)(=O)N1c2ccccc2C[C@H]1Cc1cc2ccccc2o1 | . | . | i | .
O=c1[nH]c(=O)n([C@H]2C[C@@H](O)[C@@H](CO)O2)cc1C=CBr | -6.2% | . | . | .
CCOCCCn1c(SCC(=O)NCc2ccco2)nc2c(sc3ccccc32)c1=O | . | 18.1% | i | i
COc1ccc(-c2nc3sc(CCNC(=O)c4ccc(Br)o4)c(C)n3n2)cc1 | . | 11.2µM* | ? | i
CCCCn1c(SCC(=O)NCc2ccco2)nc2c(sc3ccccc32)c1=O | -8.8% | -0.2% | 10µM* | i
Cc1ccc(Nc2ncccc2C(=O)NCc2cccs2)c(C)c1 | . | 11.2µM* | i | i
Cc1cccc(-c2cc(C(=O)NCc3ccccn3)c3ccccc3n2)c1 | -2.7% | 35.5µM* | . | i
CCCCCCCCN1C(=O)[C@@H](CC(=O)N2CCOCC2)C[C@@]2(C(=O)OC)C1=C[C@H](C(C)C)O[C@@H]2C1CC1 | . | . | 8.91µM* | .
S=C(Nc1ccccc1Cl)OCCN1CCCC12CCC(c1ccccc1)CC2 (stereo unspecified) | . | . | i | .
CSc1oc(-c2ccc(F)cc2)nc1S(=O)(=O)c1ccccc1 | -0.1% | -7.7% | i | i
CC(=O)c1cccc(NC(=O)c2cnn(-c3ccccc3)c2C)c1 | 0.7% | 14.1µM* | i | ?
CCOc1ccccc1-c1ccc(C(=O)NCc2ccccc2)o1 | 3.4% | 15.8µM* | i | i
O=C(Nc1ccncc1)c1cnn2c1NC(=C1CC1)C=C2C(F)F | 9.3% | . | . | .
SMILES | aSyn rescue | TDP43 rescue | FUS suppressor | Abeta rescue
COc1cc2nc(SCc3ccc(Cl)cc3Cl)n(Cc3cccs3)c(=N)c2cc1OC | 0.2% | 25.1µM* | i | i
Cc1cc(NS(=O)(=O)C2CCN(C(=O)Cc3ccc(Cl)c(Cl)c3)CC2)no1 | . | . | i | .
Cc1cc(Nc2ccccc2)nc(-c2ccccc2O)n1 | -25.8% | 1.4% | i | i
CC1=C(C(=O)Nc2cc(Cl)ccc2C)C2(CCCCC2)OC1=O | . | 35.5µM* | i | i
Fc1ccc(Sc2nc(-c3ccccc3)nnc2C(F)(F)F)cc1 | -0.5% | 15.6% | i | i
COc1ccc(OC)c(C(=O)Nc2c(O)ccc3ccccc23)c1 | 1.2% | 11.2µM* | ? | i
O=C(c1ccc(-c2cccc(C(F)(F)F)c2)o1)N1CCN(c2ccccc2O)CC1 | 8.5% | 15.8µM* | i | ?
